From PubChem BioAssay AID1159580 (chemical genetic matrix, 2015)
Values joined by “and” are separate entries in the source; they are usually repeats but may differ in a detail not shown here. Equal entries are not always repeated. In all, about 5,500 compounds went through this assay and about 2,000 (36%) were called active. Not shown: some 18% with an inconclusive outcome. Rule as the data show it: active = normalized growth mostly below about 0.91 (no sharp cut-off); inconclusive = no clear call, values can overlap the other calls; inactive = mostly above about 0.92. The list shows a part of the results.

Assay: chemical genetic growth profiling, strain panel (AID 1159580);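 also: tested at 20 µM; growth read once vehicle control cultures reached saturation at 30 °C; 1 = growth at the plate median or of vehicle wells; lower values mean less growth of the strain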
Settings: growth OD

Measured: normalized growth

CSCCC(N)C(=O)NC(CC(C)C)C(=O)NC(Cc1ccccc1)C(=O)O (configuration not stated)
inactive: S. cerevisiae deletion strains, locus YAL013W, strain DEP1, stronger effect = lower value 1.01 | S. cerevisiae deletion strains, locus YBR021W, strain FUR4, stronger effect = lower value 1.02 | S. cerevisiae deletion strains, locus YBR229C, strain ROT2, stronger effect = lower value 1.01 | S. cerevisiae deletion strains, locus YCL029C, strain bik1, stronger effect = lower value 0.987 | S. cerevisiae deletion strains, locus YDL035C, strain GPR1, stronger effect = lower value 1.02 | S. cerevisiae deletion strains, locus YDL074C, strain BRE1, stronger effect = lower value 1.05 | S. cerevisiae deletion strains, locus YDL101C, strain DUN1, stronger effect = lower value 1.02 | S. cerevisiae deletion strains, locus YDL134C, strain PPH21, stronger effect = lower value 1.02 | S. cerevisiae deletion strains, locus YDL185W, strain tfp1, stronger effect = lower value 1 | S. cerevisiae deletion strains, locus YDL192W, strain arf1, stronger effect = lower value 1 | S. cerevisiae deletion strains, locus YDR101C, strain arx1, stronger effect = lower value 0.994 | S. cerevisiae deletion strains, locus YDR150W, strain NUM1, stronger effect = lower value 1.02 | S. cerevisiae deletion strains, locus YDR162C, strain NBP2, stronger effect = lower value 1.02 | S. cerevisiae deletion strains, locus YDR318W, strain mcm21, stronger effect = lower value 0.978 | S. cerevisiae deletion strains, locus YDR388W, stronger effect = lower value 0.995 | S. cerevisiae deletion strains, locus YDR502C, strain sam2, stronger effect = lower value 1.01 | S. cerevisiae deletion strains, locus YEL061C, strain CIN8, stronger effect = lower value 1.01 | S. cerevisiae deletion strains, locus YER110C, stronger effect = lower value 0.994 | S. cerevisiae deletion strains, locus YER155C, strain BEM2, stronger effect = lower value 1.01 | S. cerevisiae deletion strains, locus YER167W, strain BCK2, stronger effect = lower value 1.02 | S. cerevisiae deletion strains, locus YGL078C, strain dbp3, stronger effect = lower value 0.987 | S. cerevisiae deletion strains, locus YGL086W, strain mad1, stronger effect = lower value 0.999 | S. cerevisiae deletion strains, locus YGL248W, strain PDE1, stronger effect = lower value 1.02 | S. cerevisiae deletion strains, locus YGR078C, strain PAC10, stronger effect = lower value 1.03 | S. cerevisiae deletion strains, locus YGR135W, strain pre9, stronger effect = lower value 1 | S. cerevisiae deletion strains, locus YGR229C, strain SMI1, stronger effect = lower value 1.04 | S. cerevisiae deletion strains, locus YGR252W, strain gcn5, stronger effect = lower value 0.956 | S. cerevisiae deletion strains, locus YHR030C, strain SLT2, stronger effect = lower value 1 and 1.02 | S. cerevisiae deletion strains, locus YHR079C, strain IRE1 (second series), stronger effect = lower value 0.988 | S. cerevisiae deletion strains, locus YHR079C, strain IRE1, stronger effect = lower value 1.01 | S. cerevisiae deletion strains, locus YHR094C, strain hxt1, stronger effect = lower value 0.996 | S. cerevisiae deletion strains, locus YHR129C, strain ARP1, stronger effect = lower value 1.01 | S. cerevisiae deletion strains, locus YHR200W, strain rpn10, stronger effect = lower value 0.995 | S. cerevisiae deletion strains, locus YIL066C, strain RNR3, stronger effect = lower value 1.01 | S. cerevisiae deletion strains, locus YIL073C, strain SPO22, stronger effect = lower value 1 | S. cerevisiae deletion strains, locus YIL125W, strain kgd1, stronger effect = lower value 1 | S. cerevisiae deletion strains, locus YIR030C, strain dcg1, stronger effect = lower value 0.998 | S. cerevisiae deletion strains, locus YJL095W, strain BCK1, stronger effect = lower value 1.04 and 0.991 | S. cerevisiae deletion strains, locus YJL134W, strain LCB3, stronger effect = lower value 1.01 | S. cerevisiae deletion strains, locus YJL168C, strain set2, stronger effect = lower value 0.998 | S. cerevisiae deletion strains, locus YJL187C, strain SWE1 (second series), stronger effect = lower value 1.02 | S. cerevisiae deletion strains, locus YJR043C, strain POL32, stronger effect = lower value 1 | S. cerevisiae deletion strains, locus YJR066W, strain TOR1, stronger effect = lower value 0.934 | S. cerevisiae deletion strains, locus YJR075W, strain HOC1, stronger effect = lower value 1.02 | S. cerevisiae deletion strains, locus YKL009W, strain mrt4, stronger effect = lower value 0.993 | S. cerevisiae deletion strains, locus YKL068W, stronger effect = lower value 0.987 | S. cerevisiae deletion strains, locus YKL085W, strain MDH1 (second series), stronger effect = lower value 1 | S. cerevisiae deletion strains, locus YKL085W, strain MDH1, stronger effect = lower value 1 | S. cerevisiae deletion strains, locus YKL190W, strain CNB1, stronger effect = lower value 1.01 | S. cerevisiae deletion strains, locus YKR001C, strain vps1, stronger effect = lower value 0.995 | S. cerevisiae deletion strains, locus YLR039C, strain RIC1, stronger effect = lower value 1.07 | S. cerevisiae deletion strains, locus YLR058C, strain SHM2, stronger effect = lower value 1.01 | S. cerevisiae deletion strains, locus YLR102C, strain apc9, stronger effect = lower value 0.994 | S. cerevisiae deletion strains, locus YLR113W, strain HOG1, stronger effect = lower value 0.988 | S. cerevisiae deletion strains, locus YLR262C, strain YPT6, stronger effect = lower value 1.04 | S. cerevisiae deletion strains, locus YLR268W, strain sec22, stronger effect = lower value 1.01 | S. cerevisiae deletion strains, locus YLR330W, strain CHS5, stronger effect = lower value 1.01 | S. cerevisiae deletion strains, locus YLR342W, strain FKS1 (second series), stronger effect = lower value 1.01 | S. cerevisiae deletion strains, locus YLR371W, strain rom2, stronger effect = lower value 1 | S. cerevisiae deletion strains, locus YLR418C, strain cdc73, stronger effect = lower value 1 | S. cerevisiae deletion strains, locus YML016C, strain PPZ1, stronger effect = lower value 1.01 | S. cerevisiae deletion strains, locus YML032C, strain rad52, stronger effect = lower value 0.989 | S. cerevisiae deletion strains, locus YML124C, strain tub3, stronger effect = lower value 0.995 | S. cerevisiae deletion strains, locus YMR078C, strain ctf18, stronger effect = lower value 0.987 | S. cerevisiae deletion strains, locus YMR223W, strain ubp8, stronger effect = lower value 0.995 | S. cerevisiae deletion strains, locus YMR263W, strain SAP30, stronger effect = lower value 1.03 | S. cerevisiae deletion strains, locus YMR307W, strain GAS1, stronger effect = lower value 0.996 | S. cerevisiae deletion strains, locus YNL067W, strain RPL9B, stronger effect = lower value 1.03 | S. cerevisiae deletion strains, locus YNL128W, strain TEP1, stronger effect = lower value 1.03 | S. cerevisiae deletion strains, locus YNL153C, strain GIM3, stronger effect = lower value 1.02 | S. cerevisiae deletion strains, locus YNL183C, strain NPR1, stronger effect = lower value 0.928 | S. cerevisiae deletion strains, locus YNL233W, strain BNI4, stronger effect = lower value 1.02 | S. cerevisiae deletion strains, locus YNL250W, strain rad50, stronger effect = lower value 1 | S. cerevisiae deletion strains, locus YNL271C, strain bni1, stronger effect = lower value 0.994 | S. cerevisiae deletion strains, locus YNL298W, strain CLA4, stronger effect = lower value 1 | S. cerevisiae deletion strains, locus YNL307C, strain MCK1, stronger effect = lower value 0.98 | S. cerevisiae deletion strains, locus YNL322C, strain KRE1, stronger effect = lower value 1.01 | S. cerevisiae deletion strains, locus YNR052C, strain pop2, stronger effect = lower value 0.996 | S. cerevisiae deletion strains, locus YOL006C, strain TOP1, stronger effect = lower value 1.11 | S. cerevisiae deletion strains, locus YOL012C, strain htz1 0.734 | S. cerevisiae deletion strains, locus YOL147C, strain pex11, stronger effect = lower value 0.996 | S. cerevisiae deletion strains, locus YOR061W, strain CKA2, stronger effect = lower value 1.02 | S. cerevisiae deletion strains, locus YOR069W, strain VPS5, stronger effect = lower value 1.01 | S. cerevisiae deletion strains, locus YOR136W, strain idh2, stronger effect = lower value 0.989 | S. cerevisiae deletion strains, locus YOR144C, strain elg1, stronger effect = lower value 0.998 | S. cerevisiae deletion strains, locus YOR184W, strain ser1, stronger effect = lower value 0.989 | S. cerevisiae deletion strains, locus YOR231W, strain MKK1, stronger effect = lower value 1 | S. cerevisiae deletion strains, locus YOR316C, strain cot1, stronger effect = lower value 0.998 | S. cerevisiae deletion strains, locus YPL055C, strain LGE1, stronger effect = lower value 1.06 | S. cerevisiae deletion strains, locus YPL241C, strain CIN2, stronger effect = lower value 1.01 | S. cerevisiae deletion strains, locus YPL256C, strain CLN2, stronger effect = lower value 1.01 | S. cerevisiae deletion strains, locus YPR119W, strain clb2, stronger effect = lower value 0.985 | S. cerevisiae deletion strains, locus YPR141C, strain kar3, stronger effect = lower value 0.993 | S. cerevisiae deletion strains, locus YPR163C, strain tif3, stronger effect = lower value 0.989 | S. cerevisiae deletion strains, locus YPR167C, strain met16, stronger effect = lower value 0.993 | S. cerevisiae deletion strains, strain wtn01, stronger effect = lower value 1.01 | S. cerevisiae strains, strain wild type, stronger effect = lower value 1.01
